NLRP3 yeast inh: inhibitors of NALP3 inflammasome in yeast; Yeast reconstituted NLRP3/ASC/caspase-1, beta-gal luminescence, 24 h; inhibition, % at 10 µM; 330,000 compounds, 0.39% hits;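 active = inhibition of 50% or more; inactive = inhibition below 50%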
SKKanGAS inh: SKKanGAS growth inhibition; S. pyogenes SKKanGAS, kanamycin growth, BacTiter-Glo, 6 h; inhibition, % at 7.5 µM; AID 1662; 300,000 compounds, 1.3% hits;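 active = mean replicate score, as percent of positive control median, at least 50; inconclusive = mean below 50 but one replicate at or above 50; inactive = mean and every replicate below 50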;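 also: strain carries kanamycin resistance gene driven by streptokinase promoter and grows in 40 µg/ml kanamycin; loss of luminescence reflects streptokinase promoter inhibition or plain growth inhibition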
tim10-1 inh: growth inhibitors of tim10-1 mutant yeast; 330,000 compounds, 2.2% hits; AID 463190; S. cerevisiae tim10-1 ts strain growth, BacTiter-Glo, 24 h; inhibition, % at 20 µM;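 active = inhibition of at least 40%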;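 also: mutant grown at 25 °C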
TIM10 inh: TIM10 yeast growth inhibition; 330,000 compounds, 1.4% hits; S. cerevisiae TIM10 strain growth, BacTiter-Glo luminescence, 24 h; inhibition, % at 10 µM;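 active = inhibition of 40% or more at the single tested concentration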;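 also: wild-type TIM10 isogenic control strain grown at permissive 25 °C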
tim23-1 inh: inhibits growth of tim23-1 mutant yeast; S. cerevisiae tim23-1 growth, BacTiter-Glo luminescence, 24 h; inhibition, % at 20 µM; 330,000 compounds, 1.3% hits;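 active = growth inhibition of the mutant yeast at or above 50%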;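 also: temperature-sensitive mutant grown at 25 °C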
NALP1 inh: blocks the NALP1 inflammasome reconstituted in yeast; AID 2071; 280,000 compounds, 0.61% hits; S. cerevisiae NALP1/ASC/caspase-1 growth, X-gal OD620, 72 h; inhibition, % at 10 µM; in the data active = inhibition mostly above about 24%, no sharp cut-off; inactive = mostly below about 32%
tim10-1 conf: confirmation of tim10-1 mutant yeast growth inhibitors. shares compounds with tim10-1 inh. S. cerevisiae tim10-1 ts strain growth, BacTiter-Glo, 24 h. inhibition, % at 20 µM. 7,400 compounds, 56% hits. AID 463213;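 active = inhibition of yeast growth at or above a set limit in either of two repeat tests at 20 µM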;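 also: tim10-1 mutant grown at permissive 25 °C to find synthetic lethal compounds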
TIM10 conf: TIM10 yeast growth inhibition, confirmed; shares compounds with TIM10 inh; S. cerevisiae tim10 strain growth, BacTiter-Glo luminescence, 24 h; inhibition, % at 10 µM; 4,600 compounds, 63% hits; AID 463215;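 active = inhibition of yeast growth at or above a set limit in either of two replicates at 10 µM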; also: this counterscreen used the strain with wild-type TIM10
tim23-1 confirm: confirmation of tim23-1 mutant yeast growth inhibitors; inhibition, % at 20 µM; S. cerevisiae tim23-1 growth, BacTiter-Glo luminescence, 24 h; 4,400 compounds, 83% hits; AID 463218; shares compounds with tim23-1 inh;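 active = inhibition above about 39% in either of two replicate wells at 20 µM, limit read from the data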;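 also: temperature-sensitive tim23-1 mutant grown at 25 °C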
Large screens that a line does not name were inactive (follow-up assays come after a bar, where shown). The list is not random: actives were taken first. Their share in the collection is about 4.9%.

COc1ccc(C(=O)O/N=C(\N)c2cccc(C)c2)cc1OC	tim10-1 inh 51, TIM10 inh 46, tim23-1 inh 53 | tim10-1 conf 52 | TIM10 conf 54 | tim23-1 confirm 71
Cc1nn2c(NCc3ccccn3)cc(C(C)C)nc2c1-c1ccccc1	SKKanGAS inh 101, tim10-1 inh 45, TIM10 inh 64, tim23-1 inh 60 | tim10-1 conf 49 | TIM10 conf 68 | tim23-1 confirm 61
COc1ccc(CNC(=O)CN(C(=O)c2csnn2)c2ccc(F)cc2)cc1	none
Cc1cccc(/C(N)=N/OC(=O)c2ccoc2C)c1	tim10-1 inh 44, TIM10 inh 55, tim23-1 inh 67 | tim10-1 conf 55 | TIM10 conf 39 | tim23-1 confirm 50
Cc1ccccc1C(=O)Nc1sc(C)c(C)c1C(=O)c1ccccc1	none
NS(=O)(=O)c1ccc(CNC(=O)c2ccc(NS(=O)(=O)c3cccs3)cc2)cc1	none (no result: SKKanGAS inh, NALP1 inh)
COc1cc(/C=C2/CCCC(C(=O)C(F)(F)F)=C2O)ccc1O	none (no result: NALP1 inh)
COc1cccc(C(=O)O/N=C(\N)Cc2ccc(Cl)cc2)c1	tim10-1 inh 53, TIM10 inh 85, tim23-1 inh 58, NALP1 inh 77 | tim10-1 conf inactive | TIM10 conf inactive | tim23-1 confirm 43
Nc1ccc(-c2nnnn2-c2ccc(N)cc2)cc1	none
COc1ccc(NC(=O)CCC(=O)Nc2nnc(CC(C)C)s2)cc1Cl	none
O=C(Nc1nc(-c2ccccc2)cs1)Nc1ccc(F)cc1F	none
CN1CCN(c2cc(N3CCN(C(=O)c4ccco4)CC3)c3c4c(onc24)-c2ccccc2C3=O)CC1	tim10-1 inh 56, TIM10 inh 47, tim23-1 inh 69 | tim10-1 conf 47 | TIM10 conf 48 | tim23-1 confirm 74
Clc1cccc(N/N=C(\Cc2nc3ccccc3[nH]2)c2ccccc2)c1	SKKanGAS inh 91, tim10-1 inh 40, TIM10 inh 56, tim23-1 inh 64 | tim10-1 conf inactive | TIM10 conf inactive | tim23-1 confirm inactive
CC(=O)c1c(O)c2cccc3c2n(c1=O)CCC3	tim10-1 inh 41, tim23-1 inh 54 | tim10-1 conf 30 | tim23-1 confirm 52
COc1ccc(N2C(=O)CC(N3CCC(O)(c4ccc(Br)cc4)CC3)C2=O)cc1 (configuration not stated)	none
N/C(=C\C(=O)c1cc(Cl)ccc1O)C(Cl)(Cl)Cl	tim10-1 inh 40, TIM10 inh 42, tim23-1 inh 73 | tim10-1 conf 48 | TIM10 conf inactive | tim23-1 confirm inactive
CC1(c2ccc([N+](=O)[O-])cc2)Nc2ccccc2S1 (configuration not stated)	none
COc1ccc(NC(C)=O)c(C)c1	none
CCOC(=O)C1=C(N)OC2=C(C(=O)CC(C)(C)C2)C1C1CCCCC1 (configuration not stated)	tim10-1 inh 45, tim23-1 inh 56 | tim10-1 conf 34 | tim23-1 confirm 46
Cc1ccc(C(=O)O/N=C2\CC3CCC2(C)C3(C)C)cc1 (configuration not stated)	tim10-1 inh 67, TIM10 inh 76, tim23-1 inh 66 | tim10-1 conf 67 | TIM10 conf 75 | tim23-1 confirm 68
O=C(O)c1cc(N/N=C/c2c(O)ccc3ccccc23)ccc1Cl	none
O=C(Nc1nc(-c2ccco2)c(-c2ccco2)s1)C1CCC1	tim10-1 inh 45, TIM10 inh 46, tim23-1 inh 66 | tim10-1 conf 59 | TIM10 conf 48 | tim23-1 confirm 60
O=C(Cc1ccc(Br)cc1)c1ccc(O)cc1O	tim10-1 inh 58, TIM10 inh 61, tim23-1 inh 63 | tim10-1 conf 66 | TIM10 conf 57 | tim23-1 confirm 53

High-throughput results: PubChem BioAssay, several laboratories
